Laboratory results: the supplement of paper PMC7595190

Columns and labels:
Test in all cases: CellTox Green cytotoxicity fluorescence relative to DMSO vehicle (fold of vehicle RFU); higher = more cell death (loss of membrane integrity), active = 2 or more
CMK = system: CMK
Outline: (§1)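 Cytotoxicity values reflect loss of membrane integrity and are fluorescence expressed as fold of the DMSO vehicle. MV4-11, CMK and Kasumi-1 cells were seeded at 4.0 × 10^4 cells per well with CellTox Green reagent and treated with single Selleckchem apoptosis library compounds at final 0.01, 0.1 and 1 µM, with 0.1% DMSO as vehicle. Plates were held at 37 °C, 5% CO2 and read at 24, 48 and 72 h.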

Kasumi-1 = system: Kasumi-1
Outline: as §1

MV4-11 = system: MV4-11
Outline: as §1

Measured: CellTox Green cytotoxicity fluorescence

CCCC[C@@H](C=O)NC(=O)[C@H](CC(C)C)NC(=O)OCc1ccccc1 [Calpeptin]
inactive: CMK; 0.01 µM, 24 h 1 | CMK; 0.01 µM, 48 h 0.98 | CMK; 0.01 µM, 72 h 0.961 | CMK; 0.1 µM, 24 h 0.992 | CMK; 0.1 µM, 48 h 1 | CMK; 0.1 µM, 72 h 1.02 | CMK; 1 µM, 24 h 0.994 | CMK; 1 µM, 48 h 1.01 | CMK; 1 µM, 72 h 1.01 | Kasumi-1; 0.01 µM, 24 h 0.957 | Kasumi-1; 0.01 µM, 48 h 0.968 | Kasumi-1; 0.01 µM, 72 h 0.962 | Kasumi-1; 0.1 µM, 24 h 0.965 | Kasumi-1; 0.1 µM, 48 h 0.93 | Kasumi-1; 0.1 µM, 72 h 0.913 | Kasumi-1; 1 µM, 24 h 1.01 | Kasumi-1; 1 µM, 48 h 1.02 | Kasumi-1; 1 µM, 72 h 1.03

CC(C)c1ccccc1Cc1cc(C(=O)Nc2ccc(S(=O)(=O)c3ccccc3C(C)(C)C)cc2)c(O)c(O)c1O
inactive: CMK; 0.01 µM, 24 h 0.947 | CMK; 0.01 µM, 48 h 0.942 | CMK; 0.01 µM, 72 h 0.932 | CMK; 0.1 µM, 24 h 0.932 | CMK; 0.1 µM, 48 h 0.922 | CMK; 0.1 µM, 72 h 0.947 | CMK; 1 µM, 24 h 0.924 | CMK; 1 µM, 48 h 1.51 | CMK; 1 µM, 72 h 1.6 | Kasumi-1; 0.01 µM, 24 h 0.977 | Kasumi-1; 0.01 µM, 48 h 0.911 | Kasumi-1; 0.01 µM, 72 h 0.915 | Kasumi-1; 0.1 µM, 24 h 0.951 | Kasumi-1; 0.1 µM, 48 h 0.94 | Kasumi-1; 0.1 µM, 72 h 0.932 | Kasumi-1; 1 µM, 24 h 0.94 | Kasumi-1; 1 µM, 48 h 0.909 | Kasumi-1; 1 µM, 72 h 0.919

CNC(=O)c1ccc(Nc2ncc(C(F)(F)F)c(NCc3nccnc3N(C)S(C)(=O)=O)n2)cc1 [Defactinib]
inactive: CMK; 0.01 µM, 24 h 0.942 | CMK; 0.01 µM, 48 h 0.942 | CMK; 0.01 µM, 72 h 0.941 | CMK; 0.1 µM, 24 h 0.923 | CMK; 0.1 µM, 48 h 0.931 | CMK; 0.1 µM, 72 h 0.915 | CMK; 1 µM, 24 h 0.945 | CMK; 1 µM, 48 h 1.01 | CMK; 1 µM, 72 h 0.889 | Kasumi-1; 0.01 µM, 24 h 0.961 | Kasumi-1; 0.01 µM, 48 h 0.964 | Kasumi-1; 0.01 µM, 72 h 0.942 | Kasumi-1; 0.1 µM, 24 h 0.955 | Kasumi-1; 0.1 µM, 48 h 0.958 | Kasumi-1; 0.1 µM, 72 h 0.956 | Kasumi-1; 1 µM, 24 h 0.931 | Kasumi-1; 1 µM, 48 h 0.985 | Kasumi-1; 1 µM, 72 h 0.991 | MV4-11; 0.01 µM, 24 h 0.944 | MV4-11; 0.01 µM, 48 h 0.943 | MV4-11; 0.01 µM, 72 h 0.952 | MV4-11; 0.1 µM, 24 h 0.955 | MV4-11; 0.1 µM, 48 h 0.991 | MV4-11; 0.1 µM, 72 h 1.01 | MV4-11; 1 µM, 24 h 1 | MV4-11; 1 µM, 48 h 1.12 | MV4-11; 1 µM, 72 h 1.29

C=CC(=O)N1CC(=Cc2ccc([N+](=O)[O-])cc2)C(=O)C(=Cc2ccc([N+](=O)[O-])cc2)C1
inactive: CMK; 0.01 µM, 24 h 0.921 | CMK; 0.01 µM, 48 h 0.908 | CMK; 0.01 µM, 72 h 0.929 | CMK; 0.1 µM, 24 h 1.13 | CMK; 0.1 µM, 48 h 1.16 | CMK; 0.1 µM, 72 h 1.07 | Kasumi-1; 0.01 µM, 24 h 1.01 | Kasumi-1; 0.01 µM, 48 h 0.937 | Kasumi-1; 0.01 µM, 72 h 0.951 | Kasumi-1; 0.1 µM, 24 h 1.01 | Kasumi-1; 0.1 µM, 48 h 1.05 | Kasumi-1; 0.1 µM, 72 h 1.04 | Kasumi-1; 1 µM, 24 h 1.25 | Kasumi-1; 1 µM, 48 h 1.78 | Kasumi-1; 1 µM, 72 h 1.95
active: CMK; 1 µM, 24 h 2.14 | CMK; 1 µM, 48 h 3.36 | CMK; 1 µM, 72 h 2.48

N#CC(=Cc1ccc(-c2cc(Cl)ccc2Cl)o1)C(=O)Nc1cccc2ncccc12
inactive: CMK; 0.01 µM, 24 h 0.949 | CMK; 0.01 µM, 48 h 0.938 | CMK; 0.01 µM, 72 h 0.947 | CMK; 0.1 µM, 24 h 0.993 | CMK; 0.1 µM, 48 h 0.99 | CMK; 0.1 µM, 72 h 0.992 | CMK; 1 µM, 24 h 1 | CMK; 1 µM, 48 h 1.05 | CMK; 1 µM, 72 h 1.03 | Kasumi-1; 0.01 µM, 24 h 1 | Kasumi-1; 0.01 µM, 48 h 0.958 | Kasumi-1; 0.01 µM, 72 h 0.958 | Kasumi-1; 0.1 µM, 24 h 0.998 | Kasumi-1; 0.1 µM, 48 h 0.979 | Kasumi-1; 0.1 µM, 72 h 0.979 | Kasumi-1; 1 µM, 24 h 0.939 | Kasumi-1; 1 µM, 48 h 0.916 | Kasumi-1; 1 µM, 72 h 0.917

Nc1nc(F)nc2c1ncn2[C@@H]1O[C@H](CO)[C@@H](O)[C@@H]1O [Fludarabine]
inactive: CMK; 0.01 µM, 24 h 1 | CMK; 0.01 µM, 48 h 1 | CMK; 0.01 µM, 72 h 1 | CMK; 0.1 µM, 24 h 0.981 | CMK; 0.1 µM, 48 h 0.982 | CMK; 0.1 µM, 72 h 0.939 | CMK; 1 µM, 24 h 0.976 | CMK; 1 µM, 48 h 0.961 | CMK; 1 µM, 72 h 0.907 | Kasumi-1; 0.01 µM, 24 h 0.951 | Kasumi-1; 0.01 µM, 48 h 0.991 | Kasumi-1; 0.01 µM, 72 h 0.986 | Kasumi-1; 0.1 µM, 24 h 0.99 | Kasumi-1; 0.1 µM, 48 h 0.99 | Kasumi-1; 0.1 µM, 72 h 0.984 | Kasumi-1; 1 µM, 24 h 1.02 | Kasumi-1; 1 µM, 48 h 1.01 | Kasumi-1; 1 µM, 72 h 1.03 | MV4-11; 0.01 µM, 24 h 0.938 | MV4-11; 0.01 µM, 48 h 0.968 | MV4-11; 0.01 µM, 72 h 0.976 | MV4-11; 0.1 µM, 24 h 0.992 | MV4-11; 0.1 µM, 48 h 0.985 | MV4-11; 0.1 µM, 72 h 0.98 | MV4-11; 1 µM, 24 h 0.994 | MV4-11; 1 µM, 48 h 0.984 | MV4-11; 1 µM, 72 h 1.01

CCC(CC)n1ccc2c(C(=O)NCc3c(C)cc(C)[nH]c3=O)cc(C#N)cc21
inactive: CMK; 0.01 µM, 24 h 0.768 | CMK; 0.01 µM, 48 h 0.767 | CMK; 0.01 µM, 72 h 0.8 | Kasumi-1; 0.1 µM, 24 h 0.942 | Kasumi-1; 0.1 µM, 48 h 0.956 | Kasumi-1; 0.1 µM, 72 h 0.925 | Kasumi-1; 1 µM, 24 h 1.01 | Kasumi-1; 1 µM, 48 h 0.971 | Kasumi-1; 1 µM, 72 h 0.978 | MV4-11; 0.01 µM, 24 h 0.856 | MV4-11; 0.01 µM, 48 h 0.857 | MV4-11; 0.01 µM, 72 h 0.869

CCCCCCCCCCCC1=C(O)C(=O)C=C(O)C1=O [Embelin]
inactive: CMK; 0.01 µM, 24 h 1.03 | CMK; 0.01 µM, 48 h 1.04 | CMK; 0.01 µM, 72 h 1.09 | CMK; 0.1 µM, 24 h 0.994 | CMK; 0.1 µM, 48 h 0.99 | CMK; 0.1 µM, 72 h 0.973 | CMK; 1 µM, 24 h 0.986 | CMK; 1 µM, 48 h 1.04 | CMK; 1 µM, 72 h 1.05 | Kasumi-1; 0.01 µM, 24 h 0.991 | Kasumi-1; 0.01 µM, 48 h 0.988 | Kasumi-1; 0.01 µM, 72 h 0.992 | Kasumi-1; 0.1 µM, 24 h 1.01 | Kasumi-1; 0.1 µM, 48 h 0.999 | Kasumi-1; 0.1 µM, 72 h 0.996 | Kasumi-1; 1 µM, 24 h 1.02 | Kasumi-1; 1 µM, 48 h 1.03 | Kasumi-1; 1 µM, 72 h 1.04 | MV4-11; 0.01 µM, 24 h 1.01 | MV4-11; 0.01 µM, 48 h 1 | MV4-11; 0.01 µM, 72 h 1 | MV4-11; 0.1 µM, 24 h 1 | MV4-11; 0.1 µM, 48 h 0.999 | MV4-11; 0.1 µM, 72 h 1 | MV4-11; 1 µM, 24 h 1.02 | MV4-11; 1 µM, 48 h 1 | MV4-11; 1 µM, 72 h 1.01
